# Experimental data from ChEMBL document CHEMBL5606460, “ASAP - DENV-2 NS2B-NS3 protease fluorescence single point” (2024).
# The campaign covered roughly 2,000 compounds. About 110 (5.5%) showed an effect of 50% or more. The entries come from a sample that favours strong results as a whole.
# Biological target: Genome polyprotein (dengue virus type 2) (UniProt P29990)
smiles,measurement,setting,value
N=C(N)NCCC[C@H](NC(=O)c1nccs1)C(=O)N[C@@H](CCCCN)C(=O)N[C@@H](C(N)=O)c1ccc(OCc2ccc(C(F)(F)F)cc2)cc1,inhibition,"Thailand/16681/1984, Concentration 49.5 uM, Number of replicates 2.0, Standard deviation 0.01715005842126491 %",96.2%
same,inhibition,"Thailand/16681/1984, Concentration 49.5 uM, Number of replicates 2.0, Standard deviation 0.019135343573522066 %",96.1%
same,inhibition,"Thailand/16681/1984, Concentration 49.5 uM, Number of replicates 2.0, Standard deviation 0.03570815875758177 %",95.6%
same,inhibition,"Thailand/16681/1984, Concentration 49.5 uM, Number of replicates 2.0, Standard deviation 0.054562972907415325 %",95.2%
same,inhibition,"Thailand/16681/1984, Concentration 49.5 uM, Number of replicates 2.0, Standard deviation 0.06140896980473687 %",95.7%
same,inhibition,"Thailand/16681/1984, Concentration 49.5 uM, Number of replicates 2.0, Standard deviation 0.10612104410339795 %",97.2%
same,inhibition,"Thailand/16681/1984, Concentration 49.5 uM, Number of replicates 2.0, Standard deviation 0.10687631562871318 %",95.4%
same,inhibition,"Thailand/16681/1984, Concentration 49.5 uM, Number of replicates 2.0, Standard deviation 0.10916370939109642 %",95.9%
same,inhibition,"Thailand/16681/1984, Concentration 49.5 uM, Number of replicates 2.0, Standard deviation 0.11089004430610264 %",91.3%
same,inhibition,"Thailand/16681/1984, Concentration 49.5 uM, Number of replicates 2.0, Standard deviation 0.12066541576232535 %",96.7%
same,inhibition,"Thailand/16681/1984, Concentration 49.5 uM, Number of replicates 2.0, Standard deviation 0.12893024416791762 %",95%
same,inhibition,"Thailand/16681/1984, Concentration 49.5 uM, Number of replicates 2.0, Standard deviation 0.18367124536344298 %",96.2%
same,inhibition,"Thailand/16681/1984, Concentration 49.5 uM, Number of replicates 2.0, Standard deviation 0.22697527774705212 %",95.7%
same,inhibition,"Thailand/16681/1984, Concentration 49.5 uM, Number of replicates 2.0, Standard deviation 0.262397512284336 %",95.2%
same,inhibition,"Thailand/16681/1984, Concentration 49.5 uM, Number of replicates 2.0, Standard deviation 0.3581065989316027 %",96.5%
same,inhibition,"Thailand/16681/1984, Concentration 49.5 uM, Number of replicates 2.0, Standard deviation 0.6751965592419794 %",94.5%
same,inhibition,"Thailand/16681/1984, Concentration 49.5 uM, Number of replicates 4.0, Standard deviation 0.3877656068031149 %",96.3%
same,inhibition,"Thailand/16681/1984, Concentration 49.8 uM, Number of replicates 2.0, Standard deviation 0.008615490185202914 %",98.3%
same,inhibition,"Thailand/16681/1984, Concentration 49.95 uM, Number of replicates 2.0, Standard deviation 0.5898131133050937 %",90.4%
same,inhibition,"Thailand/16681/1984, Concentration 50.0 uM, Number of replicates 2.0, Standard deviation 2.607110988642393 %",82.5%
same,inhibition,"Thailand/16681/1984, Concentration 98.52 uM, Number of replicates 2.0, Standard deviation 0.0007930351015809821 %",99.7%
same,inhibition,"Thailand/16681/1984, Concentration 99.01 uM, Number of replicates 2.0, Standard deviation 0.014371738167426778 %",98.3%
same,inhibition,"Thailand/16681/1984, Concentration 99.01 uM, Number of replicates 2.0, Standard deviation 0.015720437319775387 %",97.7%
same,inhibition,"Thailand/16681/1984, Concentration 99.01 uM, Number of replicates 2.0, Standard deviation 0.019361925031116632 %",97.6%
same,inhibition,"Thailand/16681/1984, Concentration 99.01 uM, Number of replicates 2.0, Standard deviation 0.03515249470681415 %",98%
same,inhibition,"Thailand/16681/1984, Concentration 99.01 uM, Number of replicates 2.0, Standard deviation 0.051056355111308946 %",98.5%
same,inhibition,"Thailand/16681/1984, Concentration 99.01 uM, Number of replicates 2.0, Standard deviation 0.05114267185705925 %",98.8%
same,inhibition,"Thailand/16681/1984, Concentration 99.01 uM, Number of replicates 2.0, Standard deviation 0.05214610402640662 %",98.2%
same,inhibition,"Thailand/16681/1984, Concentration 99.01 uM, Number of replicates 2.0, Standard deviation 0.05969881927955883 %",97.8%
same,inhibition,"Thailand/16681/1984, Concentration 99.01 uM, Number of replicates 2.0, Standard deviation 0.06259043026219424 %",97.6%
same,inhibition,"Thailand/16681/1984, Concentration 99.01 uM, Number of replicates 2.0, Standard deviation 0.0932706385798204 %",98.3%
same,inhibition,"Thailand/16681/1984, Concentration 99.01 uM, Number of replicates 2.0, Standard deviation 0.1268262734902538 %",98.1%
same,inhibition,"Thailand/16681/1984, Concentration 99.01 uM, Number of replicates 2.0, Standard deviation 0.1304084184388917 %",95.2%
same,inhibition,"Thailand/16681/1984, Concentration 99.01 uM, Number of replicates 2.0, Standard deviation 0.16720632611157116 %",97.6%
same,inhibition,"Thailand/16681/1984, Concentration 99.01 uM, Number of replicates 2.0, Standard deviation 0.19540492798887588 %",98.3%
same,inhibition,"Thailand/16681/1984, Concentration 99.01 uM, Number of replicates 2.0, Standard deviation 0.2057251739026474 %",97.9%
same,inhibition,"Thailand/16681/1984, Concentration 99.01 uM, Number of replicates 2.0, Standard deviation 0.39058866931676656 %",97.1%
same,inhibition,"Thailand/16681/1984, Concentration 99.01 uM, Number of replicates 4.0, Standard deviation 0.160745991426317 %",98.2%
same,inhibition,"Thailand/16681/1984, Concentration 99.5 uM, Number of replicates 2.0, Standard deviation 0.012726325201561474 %",99.3%
same,inhibition,"Thailand/16681/1984, Concentration 99.5 uM, Number of replicates 2.0, Standard deviation 0.04880672492519146 %",99.4%
same,inhibition,"Thailand/16681/1984, Concentration 99.9 uM, Number of replicates 2.0, Standard deviation 0.33233565552852545 %",95.1%
same,inhibition,"Thailand/16681/1984, Concentration 100.0 uM, Number of replicates 2.0, Standard deviation 1.0120962127020525 %",91.1%
same,inhibition,"Thailand/16681/1984, Concentration 198.0 uM, Number of replicates 2.0, Standard deviation 0.008588516202155942 %",97.6%
same,inhibition,"Thailand/16681/1984, Concentration 198.0 uM, Number of replicates 2.0, Standard deviation 0.009273655371549035 %",99.3%
same,inhibition,"Thailand/16681/1984, Concentration 198.0 uM, Number of replicates 2.0, Standard deviation 0.015984782353635714 %",99.5%
same,inhibition,"Thailand/16681/1984, Concentration 198.0 uM, Number of replicates 2.0, Standard deviation 0.02043009475977673 %",99%
same,inhibition,"Thailand/16681/1984, Concentration 198.0 uM, Number of replicates 2.0, Standard deviation 0.03091218457183012 %",99%
same,inhibition,"Thailand/16681/1984, Concentration 198.0 uM, Number of replicates 2.0, Standard deviation 0.034661568215359255 %",98.9%
same,inhibition,"Thailand/16681/1984, Concentration 198.0 uM, Number of replicates 2.0, Standard deviation 0.04180427892619749 %",98.9%
same,inhibition,"Thailand/16681/1984, Concentration 198.0 uM, Number of replicates 2.0, Standard deviation 0.05357033033128675 %",99.3%
same,inhibition,"Thailand/16681/1984, Concentration 198.0 uM, Number of replicates 2.0, Standard deviation 0.055172584924276895 %",99.5%
same,inhibition,"Thailand/16681/1984, Concentration 198.0 uM, Number of replicates 2.0, Standard deviation 0.06522309100757873 %",99.1%
same,inhibition,"Thailand/16681/1984, Concentration 198.0 uM, Number of replicates 2.0, Standard deviation 0.07510635839598934 %",99.3%
same,inhibition,"Thailand/16681/1984, Concentration 198.0 uM, Number of replicates 2.0, Standard deviation 0.08009654525967919 %",99.1%
same,inhibition,"Thailand/16681/1984, Concentration 198.0 uM, Number of replicates 2.0, Standard deviation 0.10986503295031769 %",99.2%
same,inhibition,"Thailand/16681/1984, Concentration 198.0 uM, Number of replicates 2.0, Standard deviation 0.15163694309685882 %",99%
same,inhibition,"Thailand/16681/1984, Concentration 198.0 uM, Number of replicates 2.0, Standard deviation 0.1571827940113163 %",98.9%
same,inhibition,"Thailand/16681/1984, Concentration 198.0 uM, Number of replicates 2.0, Standard deviation 0.24491837126989802 %",98.3%
same,inhibition,"Thailand/16681/1984, Concentration 198.0 uM, Number of replicates 4.0, Standard deviation 0.0821711955101111 %",99.2%
same,inhibition,"Thailand/16681/1984, Concentration 295.6 uM, Number of replicates 2.0, Standard deviation 0.015100035709695026 %",100%
same,inhibition,"Thailand/16681/1984, Concentration 295.6 uM, Number of replicates 2.0, Standard deviation 0.020829309708871917 %",99.9%
NC(=O)c1cccc(NC(=O)[C@@H](NC(=O)c2ccc(Oc3ccc(C(F)(F)F)cc3)cc2)c2ccc(OCc3ccccc3)cc2)c1,inhibition,"Thailand/16681/1984, Concentration 49.5 uM, Number of replicates 2.0, Standard deviation 0.7362133947681709 %",6.2%
same,inhibition,"Thailand/16681/1984, Concentration 99.01 uM, Number of replicates 2.0, Standard deviation 0.5343411171689955 %",12.7%
same,inhibition,"Thailand/16681/1984, Concentration 198.0 uM, Number of replicates 2.0, Standard deviation 1.7800185360663037 %",24.8%
N#Cc1cccc(NC(=O)[C@@H](NC(=O)c2ccc(Oc3ccc(C(F)(F)F)cc3)cc2)c2ccc(OCc3ccccc3)cc2)c1,inhibition,"Thailand/16681/1984, Concentration 49.5 uM, Number of replicates 2.0, Standard deviation 0.9263674997821656 %",-5.09%
same,inhibition,"Thailand/16681/1984, Concentration 99.01 uM, Number of replicates 2.0, Standard deviation 0.4269393146330484 %",-4.04%
same,inhibition,"Thailand/16681/1984, Concentration 198.0 uM, Number of replicates 2.0, Standard deviation 0.9636779131327375 %",-5.31%
